The supplement of paper PMC10849652
Targets with a hit are over-represented here; the source holds about 8,800 in all. About 0.5% of all pairs of compound and target were hits.

Legend:
Test in all cases: log2 fold change, soluble protein after heating vs DMSO (PISA); higher = thermal stabilisation; K562 lysate, 10 uM; active = over 0.2 and 3.5 SD of the protein, either way, in both replicates (recomputed)
lapatinib = compound: CS(=O)(=O)CCNCc1ccc(-c2ccc3ncnc(Nc4ccc(OCc5cccc(F)c5)c(Cl)c4)c3c2)o1 [lapatinib]
How it was run: (§1)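 Soluble protein was defined as the supernatant remaining after 21,000xg for 90 min, following pooling of heated aliquots and adjustment to 0.5% NP-40 at 4°C. Before that, crude K562 extract at 1 mg/mL protein in PBS pH 7.4 with 1 mM MgCl2 was treated with 10 μM compound for 30 min and heated for 3 min across 48°C-58°C. Quantification used TMTpro 16plex LC-MS/MS with channel sums equalised, and values are log-two fold changes in thermal stability relative to solvent controls from duplicates.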

crizotinib = compound: C[C@@H](Oc1cc(-c2cnn(C3CCNCC3)c2)cnc1N)c1c(Cl)ccc(F)c1Cl [crizotinib]
How it was run: as §1

[1] = compound: C[C@H](C1=CC=C(C=C1)C(=O)NC2=C3C=CNC3=NC=C2)N
How it was run: as §1

duvelisib = compound: C[C@H](Nc1ncnc2nc[nH]c12)c1cc2cccc(Cl)c2c(=O)n1-c1ccccc1 [duvelisib]
How it was run: as §1

gandotinib = compound: Cc1cc(Nc2cc(CN3CCOCC3)c3nc(C)c(Cc4ccc(Cl)cc4F)n3n2)n[nH]1 [gandotinib]
How it was run: as §1

tozasertib = compound: Cc1cc(Nc2cc(N3CCN(C)CC3)nc(Sc3ccc(NC(=O)C4CC4)cc3)n2)n[nH]1 [tozasertib]
How it was run: as §1

doramapimod = compound: Cc1ccc(-n2nc(C(C)(C)C)cc2NC(=O)Nc2ccc(OCCN3CCOCC3)c3ccccc23)cc1 [doramapimod]
How it was run: as §1

bafetinib = compound: Cc1ccc(NC(=O)c2ccc(CN3CC[C@H](N(C)C)C3)c(C(F)(F)F)c2)cc1Nc1nccc(-c2cncnc2)n1 [bafetinib]
How it was run: as §1

[2] = compound: Cc1cccc(CC(=O)N2CCc3c2ccc(-c2cn(C)c4ncnc(N)c24)c3F)n1
How it was run: as §1

nilotinib = compound: Cc1cn(-c2cc(NC(=O)c3ccc(C)c(Nc4nccc(-c5cccnc5)n4)c3)cc(C(F)(F)F)c2)cn1 [nilotinib]
How it was run: as §1

[3] = compound: Cc1nc(Nc2n[nH]c3c2CN(C(=O)N[C@H](CN(C)C)c2ccccc2)C3(C)C)c2sccc2n1
How it was run: as §1

dasatinib = compound: Cc1nc(Nc2ncc(C(=O)Nc3c(C)cccc3Cl)s2)cc(N2CCN(CCO)CC2)n1 [dasatinib]
How it was run: as §1

[4] = compound: Cc1ncc(-c2ccnc(Nc3ccc(S(C)(=O)=O)cc3)n2)n1C(C)C
How it was run: as §1

[5] = compound: Cn1cc(-c2ccc3c(c2)CCN3C(=O)Cc2cccc(C(F)(F)F)c2)c2c(N)ncnc21
How it was run: as §1

quisinostat = compound: Cn1cc(CNCC2CCN(c3ncc(C(=O)NO)cn3)CC2)c2ccccc21 [quisinostat]
How it was run: as §1

tipifarnib = compound: Cn1cncc1[C@@](N)(c1ccc(Cl)cc1)c1ccc2c(c1)c(-c1cccc(Cl)c1)cc(=O)n2C [tipifarnib]
How it was run: as §1

[6] = compound: NC(=O)Nc1cc(-c2cccc(F)c2)sc1C(=O)N[C@H]1CCCNC1
How it was run: as §1

[7] = compound: NC(=O)c1cnc(N[C@@H]2CCCC[C@@H]2N)nc1Nc1cccc(-n2nccn2)c1
How it was run: as §1

[8] = compound: NC1(c2ccc(-c3nc4ccn5c(=O)[nH]nc5c4cc3-c3ccccc3)cc2)CCC1
How it was run: as §1

pictilisib = compound: CS(=O)(=O)N1CCN(Cc2cc3nc(-c4cccc5[nH]ncc45)nc(N4CCOCC4)c3s2)CC1 [pictilisib]
How it was run: as §1

Measured: log2 fold change

CLCN3 isoform 2 (UniProt P51790)
UniProt P51790, sequence (P51790 whole entry, looked up): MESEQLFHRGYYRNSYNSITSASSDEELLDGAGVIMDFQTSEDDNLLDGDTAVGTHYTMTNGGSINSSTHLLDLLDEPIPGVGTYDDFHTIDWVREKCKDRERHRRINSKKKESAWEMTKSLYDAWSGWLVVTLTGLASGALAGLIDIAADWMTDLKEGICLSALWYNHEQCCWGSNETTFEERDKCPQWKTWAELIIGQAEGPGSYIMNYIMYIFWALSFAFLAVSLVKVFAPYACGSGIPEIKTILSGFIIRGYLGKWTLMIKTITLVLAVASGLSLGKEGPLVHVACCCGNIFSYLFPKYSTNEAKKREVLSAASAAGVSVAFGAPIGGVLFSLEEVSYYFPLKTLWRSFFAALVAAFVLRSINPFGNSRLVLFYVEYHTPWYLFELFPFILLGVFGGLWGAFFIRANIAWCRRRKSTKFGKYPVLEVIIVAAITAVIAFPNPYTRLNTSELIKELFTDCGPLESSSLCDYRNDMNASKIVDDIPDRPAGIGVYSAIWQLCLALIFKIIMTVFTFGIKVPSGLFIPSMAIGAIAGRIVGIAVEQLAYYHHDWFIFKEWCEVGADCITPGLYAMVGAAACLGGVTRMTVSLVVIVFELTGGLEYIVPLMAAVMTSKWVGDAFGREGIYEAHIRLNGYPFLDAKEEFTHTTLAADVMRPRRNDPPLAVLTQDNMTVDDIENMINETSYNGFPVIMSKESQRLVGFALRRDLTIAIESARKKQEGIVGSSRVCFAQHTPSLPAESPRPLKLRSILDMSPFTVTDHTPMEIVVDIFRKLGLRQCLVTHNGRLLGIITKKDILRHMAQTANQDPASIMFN
inactive: lapatinib 0.047 | crizotinib -0.047 | [1] -0.075 | duvelisib 0.034 | gandotinib -0.018 | tozasertib -0.011 | doramapimod 0.026 | bafetinib -0.005 | [2] 0.024 | nilotinib 0.017 | [3] -0.018 | dasatinib -0.012 | [4] 0.006 | [5] -0.008 | quisinostat 0.01 | tipifarnib -0.012 | [6] 0.04 | [7] 0.022 | [8] 0.024

DDB2 (UniProt Q92466)
UniProt Q92466, sequence (Q92466 whole entry, looked up): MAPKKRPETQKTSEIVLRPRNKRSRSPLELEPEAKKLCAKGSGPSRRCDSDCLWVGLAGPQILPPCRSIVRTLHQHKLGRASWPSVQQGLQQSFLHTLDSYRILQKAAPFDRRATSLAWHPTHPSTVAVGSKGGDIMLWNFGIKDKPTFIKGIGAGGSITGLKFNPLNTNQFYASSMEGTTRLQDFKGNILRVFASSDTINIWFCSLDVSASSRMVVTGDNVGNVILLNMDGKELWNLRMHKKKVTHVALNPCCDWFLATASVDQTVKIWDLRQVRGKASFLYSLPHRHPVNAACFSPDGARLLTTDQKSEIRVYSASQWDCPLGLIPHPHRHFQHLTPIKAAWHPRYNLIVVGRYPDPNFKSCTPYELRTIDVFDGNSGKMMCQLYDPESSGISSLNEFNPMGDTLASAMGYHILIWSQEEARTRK
inactive: lapatinib -0.03 | pictilisib -0.025 | crizotinib -0.025 | [1] -0.01 | duvelisib 0.014 | gandotinib 0.046 | tozasertib -0.026 | doramapimod 0.05 | bafetinib 0.023 | [2] 0.008 | nilotinib -0.027 | [3] -0.024 | dasatinib -0.033 | [4] -0.044 | [5] 0.02 | quisinostat 0.028 | tipifarnib 0.026 | [6] 0.021 | [7] 0.006 | [8] -0.003

CRLS1 (UniProt Q9UJA2)
UniProt Q9UJA2, sequence (Q9UJA2 whole entry, looked up): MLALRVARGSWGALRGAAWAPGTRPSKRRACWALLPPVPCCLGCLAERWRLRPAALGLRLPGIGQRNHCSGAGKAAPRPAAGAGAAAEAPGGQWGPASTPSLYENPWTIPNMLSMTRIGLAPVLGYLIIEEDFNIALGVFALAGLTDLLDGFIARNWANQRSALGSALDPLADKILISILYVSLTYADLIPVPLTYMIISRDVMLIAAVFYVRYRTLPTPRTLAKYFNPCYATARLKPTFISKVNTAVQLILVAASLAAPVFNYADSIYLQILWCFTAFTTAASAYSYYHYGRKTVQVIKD
inactive: lapatinib -0.003 | pictilisib -0.107 | crizotinib -0.086 | [1] 0.084 | gandotinib -0.105 | doramapimod -0.062 | bafetinib -0.437 | [2] -0.176 | nilotinib 0.1 | [3] -0.096 | [4] -0.143 | quisinostat -0.122 | tipifarnib -0.01 | [6] 0.066 | [7] -0.018 | [8] -0.067

DHRS13 (UniProt Q6UX07)
inactive: lapatinib 0.048 | pictilisib -0.052 | crizotinib -0.048 | duvelisib 0.185 | doramapimod 0.087 | bafetinib -0.113 | nilotinib 0.133 | [3] 0.385 | dasatinib 0.048 | [4] -0.142 | [5] 0.142 | quisinostat 0.078 | tipifarnib -0.223 | [6] -0.011 | [7] -0.08 | [8] -0.121

DDX4 (UniProt Q9NQI0)
inactive: lapatinib -0.045 | pictilisib 0.035 | duvelisib 0.02 | gandotinib 0.132 | tozasertib 0.078 | bafetinib -0.167 | [2] 0.174 | nilotinib -0.108 | [3] 0.043 | dasatinib 0.014 | [4] -0.085 | [5] 0.076 | tipifarnib 0.028 | [7] 0.062 | [8] 0.059
active: [1] -0.481

CLIP1 isoform 1 (UniProt P30622)
inactive: lapatinib 0.006 | crizotinib 0.023 | [1] -0.023 | duvelisib 0.004 | gandotinib 0.036 | tozasertib 0.001 | doramapimod 0.011 | bafetinib -0.003 | [2] -0.01 | nilotinib -0.01 | [3] 0.01 | dasatinib 0.022 | [4] 0.013 | [5] 0.001 | quisinostat 0.008 | tipifarnib 0.002 | [6] -0.004 | [7] -0.002 | [8] -0.002

CLP1 (UniProt Q92989)
UniProt Q92989, sequence (Q92989 whole entry, looked up): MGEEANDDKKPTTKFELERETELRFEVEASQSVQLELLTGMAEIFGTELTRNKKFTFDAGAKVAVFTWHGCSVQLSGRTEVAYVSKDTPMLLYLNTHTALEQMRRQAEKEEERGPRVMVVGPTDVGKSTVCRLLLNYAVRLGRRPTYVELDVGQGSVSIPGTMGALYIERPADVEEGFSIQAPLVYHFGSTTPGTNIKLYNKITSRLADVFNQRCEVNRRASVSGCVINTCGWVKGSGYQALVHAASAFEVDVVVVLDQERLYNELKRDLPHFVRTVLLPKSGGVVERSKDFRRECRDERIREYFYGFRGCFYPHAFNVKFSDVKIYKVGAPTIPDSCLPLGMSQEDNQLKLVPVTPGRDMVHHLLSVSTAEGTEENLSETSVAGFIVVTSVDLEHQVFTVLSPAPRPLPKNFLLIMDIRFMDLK
inactive: lapatinib -0.003 | crizotinib -0.041 | [1] -0.12 | duvelisib -0.056 | gandotinib 0.008 | tozasertib 0.004 | doramapimod 0.032 | bafetinib 0.01 | [2] 0.047 | nilotinib -0.029 | [3] 0.039 | dasatinib -0.037 | [4] -0.039 | [5] 0.119 | quisinostat -0.065 | tipifarnib -0.011 | [6] 0.029 | [7] -0.027 | [8] 0.026

CSTF2 (UniProt P33240)
UniProt P33240, sequence (P33240 whole entry, looked up): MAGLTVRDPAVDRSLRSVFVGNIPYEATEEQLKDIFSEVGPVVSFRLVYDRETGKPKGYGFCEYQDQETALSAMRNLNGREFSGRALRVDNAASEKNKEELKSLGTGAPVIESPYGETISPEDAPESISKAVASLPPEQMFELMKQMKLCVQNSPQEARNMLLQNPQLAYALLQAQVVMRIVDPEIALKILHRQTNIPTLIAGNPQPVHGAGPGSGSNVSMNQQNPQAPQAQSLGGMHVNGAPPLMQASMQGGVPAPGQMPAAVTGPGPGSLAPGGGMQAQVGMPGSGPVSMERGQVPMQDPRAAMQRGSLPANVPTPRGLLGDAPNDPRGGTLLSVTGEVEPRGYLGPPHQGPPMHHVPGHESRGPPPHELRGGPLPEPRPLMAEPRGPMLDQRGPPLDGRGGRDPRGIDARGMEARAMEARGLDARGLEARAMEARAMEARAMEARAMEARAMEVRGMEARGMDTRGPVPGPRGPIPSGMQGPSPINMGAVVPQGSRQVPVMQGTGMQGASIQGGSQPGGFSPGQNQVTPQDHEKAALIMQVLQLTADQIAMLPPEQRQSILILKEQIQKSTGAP
inactive: lapatinib -0.006 | pictilisib -0.049 | crizotinib 0.003 | [1] -0.025 | duvelisib 0.044 | gandotinib 0.051 | tozasertib 0.033 | doramapimod 0.036 | bafetinib 0.03 | [2] -0.001 | nilotinib 0.031 | [3] 0.038 | dasatinib 0.03 | [4] -0.017 | [5] -0.029 | quisinostat 0.033 | tipifarnib -0.021 | [6] -0.013 | [7] -0.007 | [8] 0.052

DOCK10 (UniProt Q96BY6)
UniProt Q96BY6, sequence (Q96BY6 whole entry, looked up): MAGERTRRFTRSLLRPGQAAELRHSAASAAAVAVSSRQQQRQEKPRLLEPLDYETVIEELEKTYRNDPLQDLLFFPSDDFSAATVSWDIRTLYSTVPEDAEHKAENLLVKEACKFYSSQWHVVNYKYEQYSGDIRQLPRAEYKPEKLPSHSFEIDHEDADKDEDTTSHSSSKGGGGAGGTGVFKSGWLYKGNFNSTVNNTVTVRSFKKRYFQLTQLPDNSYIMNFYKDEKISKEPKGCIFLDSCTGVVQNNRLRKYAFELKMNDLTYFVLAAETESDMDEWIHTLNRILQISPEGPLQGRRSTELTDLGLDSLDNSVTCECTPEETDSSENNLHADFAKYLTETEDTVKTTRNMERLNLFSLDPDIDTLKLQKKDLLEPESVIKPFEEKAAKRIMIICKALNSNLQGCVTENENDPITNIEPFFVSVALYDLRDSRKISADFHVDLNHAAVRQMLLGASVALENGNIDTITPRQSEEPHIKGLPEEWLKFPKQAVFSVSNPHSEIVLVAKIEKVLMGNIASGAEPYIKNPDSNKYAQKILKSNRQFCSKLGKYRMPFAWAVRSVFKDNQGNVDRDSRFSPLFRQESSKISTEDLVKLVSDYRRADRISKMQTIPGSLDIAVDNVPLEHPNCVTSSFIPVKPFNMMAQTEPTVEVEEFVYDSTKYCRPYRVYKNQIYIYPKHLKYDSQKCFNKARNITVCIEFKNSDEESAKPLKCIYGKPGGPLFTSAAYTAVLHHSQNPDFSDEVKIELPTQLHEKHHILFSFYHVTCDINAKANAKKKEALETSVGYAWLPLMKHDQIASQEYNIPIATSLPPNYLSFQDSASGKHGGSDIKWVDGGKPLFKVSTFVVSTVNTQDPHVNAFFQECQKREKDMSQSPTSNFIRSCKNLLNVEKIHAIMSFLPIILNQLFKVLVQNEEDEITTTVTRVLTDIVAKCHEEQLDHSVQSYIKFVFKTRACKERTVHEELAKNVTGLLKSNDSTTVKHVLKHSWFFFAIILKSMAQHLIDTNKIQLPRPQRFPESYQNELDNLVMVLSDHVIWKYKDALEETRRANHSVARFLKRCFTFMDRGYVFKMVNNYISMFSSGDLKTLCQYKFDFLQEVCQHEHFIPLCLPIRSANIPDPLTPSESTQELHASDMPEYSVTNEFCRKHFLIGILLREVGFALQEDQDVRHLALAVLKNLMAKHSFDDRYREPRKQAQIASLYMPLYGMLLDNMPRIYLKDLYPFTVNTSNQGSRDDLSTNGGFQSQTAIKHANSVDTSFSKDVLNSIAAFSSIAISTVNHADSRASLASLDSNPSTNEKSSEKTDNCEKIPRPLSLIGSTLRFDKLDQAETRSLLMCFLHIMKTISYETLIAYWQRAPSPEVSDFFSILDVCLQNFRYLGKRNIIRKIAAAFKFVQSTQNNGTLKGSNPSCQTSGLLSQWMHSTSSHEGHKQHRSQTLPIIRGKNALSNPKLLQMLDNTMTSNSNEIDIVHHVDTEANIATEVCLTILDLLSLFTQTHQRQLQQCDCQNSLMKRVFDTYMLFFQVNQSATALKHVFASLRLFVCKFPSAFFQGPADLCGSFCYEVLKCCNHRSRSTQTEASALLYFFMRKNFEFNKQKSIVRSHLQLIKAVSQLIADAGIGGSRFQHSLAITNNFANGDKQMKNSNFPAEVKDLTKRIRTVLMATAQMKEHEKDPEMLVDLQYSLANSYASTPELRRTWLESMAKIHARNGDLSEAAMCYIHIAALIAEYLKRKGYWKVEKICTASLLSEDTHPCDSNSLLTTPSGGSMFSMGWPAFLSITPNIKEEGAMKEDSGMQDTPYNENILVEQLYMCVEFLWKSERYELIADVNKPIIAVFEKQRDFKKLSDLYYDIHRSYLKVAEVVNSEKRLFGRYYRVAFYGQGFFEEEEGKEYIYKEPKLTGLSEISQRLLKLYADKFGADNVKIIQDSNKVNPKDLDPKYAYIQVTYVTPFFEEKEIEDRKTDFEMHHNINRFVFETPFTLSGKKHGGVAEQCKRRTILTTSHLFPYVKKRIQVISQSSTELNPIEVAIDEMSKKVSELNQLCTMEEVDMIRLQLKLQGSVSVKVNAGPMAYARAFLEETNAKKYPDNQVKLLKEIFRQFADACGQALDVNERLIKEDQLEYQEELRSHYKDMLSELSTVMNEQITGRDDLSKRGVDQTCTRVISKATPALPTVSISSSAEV
inactive: lapatinib -0.025 | pictilisib -0.024 | crizotinib -0.461 | duvelisib 0.003 | gandotinib 0.231 | tozasertib 0 | doramapimod 0.137 | bafetinib -0.226 | [2] 0.379 | nilotinib -0.046 | [3] -0.008 | dasatinib -0.086 | [4] -0.081 | [5] 0.025 | tipifarnib -0.129 | [6] -0.011 | [7] 0.029 | [8] -0.086
active: [1] -0.641 | quisinostat -0.636
